Screening results as filed in PubChem BioAssay.
Shown are actives, neighbours in structure and some others; about 32% of the full set was active somewhere.
PostGolgi yeast = growth inhibition of a yeast mutant, post-Golgi transport screen; hit rate 0.9% among 98,000; post-Golgi transport phenotypic cell assay; inhibition, % at 10 µM;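 further: yeast cells grown in 1536-well plates; yeast grown about 18 h at 30C before absorbance read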
CYP2C9 act = activators of human CYP2C9; activation factor at 5 µM; AID 1024; P11712; recombinant CYP2C9, luciferin-H conversion, luminescence; active compounds read high; factor 1 = untreated enzyme, 0 = blocked; hit rate 1.4% among 96,000;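 active means activation factor of 2 or more for CYP2C9 at a 5 µM dose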
CYP2C9 inh = blocks human cytochrome P450 2C9. P11712. CYP2C9 Supersomes, luciferin-H conversion, luminescence. inhibition, % at 5 µM. hit rate 20% among 96,000. AID 777;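 active means blocking of liver enzyme CYP2C9 beyond about 50% at 5 µM, limit read from the data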
CYP2C19 inh = human CYP2C19 inhibition | P33261 | CYP2C19 Supersomes, luciferin-H EGE luminescence, 30 min | hit rate 21% among 96,000 | inhibition, % at 5 µM;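 active means CYP2C19 inhibition above a set limit at 5 µM in the primary screen, cut at about 50% in these data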
Target sequence (P33261 whole entry, looked up): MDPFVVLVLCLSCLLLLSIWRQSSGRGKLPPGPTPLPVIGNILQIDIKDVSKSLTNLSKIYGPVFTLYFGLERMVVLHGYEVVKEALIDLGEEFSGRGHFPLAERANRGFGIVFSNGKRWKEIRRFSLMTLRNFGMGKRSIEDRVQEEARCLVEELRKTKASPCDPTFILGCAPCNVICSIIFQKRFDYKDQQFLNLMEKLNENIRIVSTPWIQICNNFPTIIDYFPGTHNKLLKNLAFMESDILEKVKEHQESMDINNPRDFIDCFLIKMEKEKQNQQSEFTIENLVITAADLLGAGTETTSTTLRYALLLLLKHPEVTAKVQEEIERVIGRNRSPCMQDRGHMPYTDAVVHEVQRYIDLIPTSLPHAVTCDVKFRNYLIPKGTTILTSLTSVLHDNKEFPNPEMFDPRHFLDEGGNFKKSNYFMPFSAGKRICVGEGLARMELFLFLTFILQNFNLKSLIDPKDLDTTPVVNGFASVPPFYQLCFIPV
CYP2C19 act = increases human CYP2C19 enzyme activity; AID 1025; activation factor at 5 µM; recombinant CYP2C19, luciferin-H EGE luminescence; active compounds read high; 0 = fully inhibited enzyme, 1 = untreated enzyme; 96,000 tested, under 10 active;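 active means activation factor of at least 2 at 5 µM in the primary screen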
PostGolgi ctrl = inhibits growth of the yeast control strain; inhibition, % at 10 µM; efflux-deficient yeast background strain, growth absorbance A615, 16 h; hit rate 5% among 98,000; AID 738
Each line names hits and unclear results; the compound was inactive in the other large screens. Unless noted, no stated cut-off is given here; in the data, active means inhibition above about 30%; inactive means the rest.

COc1ccc(N2C(=O)CSC23C(=O)N2CCCc4cccc3c42)cc1 (centres undefined)	none
CCOC(=O)Cc1csc(-n2sc3ccccc3c2=O)n1	none
CCOc1cc(CNCc2ccccn2)ccc1OCC(=O)NC1CCCCC1	none
CC1Cc2ccccc2N1CC(=O)NC(=O)NCc1ccco1 (centres undefined)	CYP2C9 inh 55.2, CYP2C19 inh 83.2
Cc1ccc(NC(=O)C(C)Sc2nnc(-c3cccnc3)o2)cc1 (centres undefined)	none
C=CCNC(=S)NNC(=O)C(CCC(C)C)CC(C)(C)O (centres undefined)	none
COC(=O)C1CCN(C(=O)COc2cc3sc(C)nc3c3sccc23)CC1	none
COc1ccc(NC(=O)CN(c2cccc(C(F)(F)F)c2)S(C)(=O)=O)cc1OC	none
Cc1ccnc(NC(=O)CCC(=O)N(CC(=O)NC2CCCCC2)Cc2ccc3c(c2)OCO3)c1	CYP2C9 inh 75.8, CYP2C19 inh 55.7 (no result: PostGolgi yeast, PostGolgi ctrl)
COc1cc(-c2nc(S(=O)(=O)c3ccc(C)cc3)c(N3CCOCC3)o2)cc(OC)c1OC	CYP2C9 inh 51
CCn1nc2cc(C(=O)NCCc3cccs3)ccc2c1OC	none
COc1ccc(-c2[nH]ncc2/C=N\NS(=O)(=O)c2ccc(Cl)cc2)cc1	CYP2C9 inh 68, CYP2C19 inh 90, PostGolgi ctrl 31
CCOCc1cc(C2NC(=O)NC(C)=C2C(=O)OCC)ccc1OC (centres undefined)	none
Cc1ccc(SCCCCN2C(=O)NC(C)(C)C2=O)cc1	CYP2C9 inh 77.4, CYP2C19 inh 88.0
CCCCCC/C(=N\NS(C)(=O)=O)c1ccccc1	none
O=C(c1ccncc1)c1ccc(NS(=O)(=O)c2ccc(Br)s2)cc1	CYP2C9 inh 99
O=C1Nc2cc(Cl)cnc2N2CCCC12 (centres undefined)	CYP2C9 inh 83
O=C(c1oc(=O)c2ccccc2c1-c1ccccc1)N1CCOCC1	none
CCCCC(=O)Nc1ccc(C(=O)N2CCCC(C(=O)OCC)C2)cc1 (centres undefined)	CYP2C19 inh 91.8
COC(=O)CC1COc2ccccc2N1C(=O)c1ccc(C(C)(C)C)cc1 (centres undefined)	CYP2C9 inh 77.1
COc1ccc(S(=O)(=O)Nc2ccc3c(c2)OCO3)cc1C	CYP2C19 inh 99
COc1cc(C(=O)NCCCCCC(=O)O)cc(OC)c1OC	none
Clc1ss/c(=N\c2ccccn2)c1Cl	none
Cc1cc(NCCCn2ccnc2)n2c(nc3ccccc32)c1C#N	CYP2C9 inh 83, CYP2C19 inh 77
COc1ccc(-c2cc3nc(C4CCN(C(=O)OC(C)(C)C)CC4)c(C(=O)O)cn3n2)cc1	CYP2C9 inh 75
CCSc1nc(N2CCOCC2)c2c(c1C#N)CC(C)(C)N(C)C2	CYP2C9 inh 87, CYP2C19 inh 51
COCCCNC(=O)CC(NS(=O)(=O)c1ccc(Cl)cc1)c1ccc(OC)cc1 (centres undefined)	CYP2C19 inh 55
COc1cc(/C=N\Nc2ccc([N+](=O)[O-])cc2)ccc1OCC(=O)Nc1ccc(C)c(C)c1	none
COc1ccc(Cl)cc1NC(=O)CN(C(=O)c1ccco1)C1CCCCC1	PostGolgi ctrl 41
CCOC(=O)C1CCCN(C(=O)c2cc(Cl)ccc2Cl)C1 (centres undefined)	CYP2C9 inh 93.9, CYP2C19 inh 96.7
Cc1oc(-c2ccc(Cl)cc2)nc1CSCC(=O)NCCCN1CCOCC1	none
CCN(CC)c1ccc(NC(=O)c2cnc3ccccn3c2=O)c(C)c1	none
Cc1sc(-n2c(C)cc(C=O)c2C)c(C(=O)O)c1C	none
COc1cccc(OCCCCSc2ncccn2)c1	none
O=C(Cc1ccccc1)Nc1ccc(NC(=O)C2CC2)nc1	PostGolgi ctrl 39
Cc1cc(C)n(C(=O)CCN2C(=O)c3ccccc3C2=O)n1	none
O=C(CSc1nnnn1-c1ccc(Cl)cc1)N1CCc2ccccc2C1	CYP2C19 inh 74, PostGolgi ctrl 38
CN(C)c1ccc(NC(=O)Cn2cc3c(n2)CCCC3)cc1	CYP2C19 inh 92
C=CCn1c(SCCC)nc(O)cc1=O	none
Cc1cccc(-c2nnc3sc(-c4ccccc4)nn23)c1	none
Cc1cc(NC(=O)CSc2cn(CCNC(=O)c3ccccc3)c3ccccc23)no1	CYP2C9 inh 94, CYP2C19 inh 90
O=C(Nc1nc(-c2ccc(Cl)cc2)cs1)c1cccnc1	CYP2C19 inh 61.0
COc1ccc(Cc2c(O)nc(SC)n(C(C)=O)c2=O)cc1	CYP2C19 inh 53
CCOC(=O)NC(Nc1ncccn1)(C(F)(F)F)C(F)(F)F	none
Cc1ccc(Nc2c([N+](=O)[O-])c(=O)n(C)c3ccccc23)cc1C	CYP2C19 inh 64
CCOCCn1c(CN2CCN(c3cccc(Cl)c3)CC2)nc2c1c(=O)n(C)c(=O)n2C	CYP2C9 inh 80
CCOc1ccc(N2C(=O)CS/C2=C(\C(Cl)=C(Cl)Cl)[N+](=O)[O-])cc1	CYP2C9 inh 55
Cc1c(C(=O)N2CCN(c3ccccc3F)CC2)sc2nc(-c3ccccc3)cn12	PostGolgi ctrl 35.3
O=C1c2cccnc2C(=O)N1c1ccccc1-c1ccccc1	CYP2C19 inh 56
CCOCCCNC(=O)CN1CCN(c2ccc(F)cc2)CC1	none
CC(C)OC(=O)c1cn(-c2ccccc2)nc1-c1ccc2c(c1)OCCO2	none
CN1C(=O)C2(N=c3ccccc3=N2)c2ccccc21	CYP2C9 inh 80.0
C1COCCNCCOCCOCCN1	none
Cc1ccnc(NC(=O)C23CC4CC(CC(C4)C2)C3)c1	CYP2C19 inh 94
O=C(NNC(=O)c1cc(-c2ccccc2)nc2ccccc12)Nc1cccc(Cl)c1	CYP2C9 inh 74.7
CCOc1ccc(-c2nnn(CC(=O)NCc3ccc(F)cc3)n2)cc1OCC	CYP2C19 inh 64.6
Cc1cc(C(=O)CSc2nc3ccccc3n2CCC#N)c(C)n1Cc1cccs1	CYP2C19 inh 60.8
CNS(=O)(=O)c1cccc(C(=O)OCC(=O)C23CC4CC(CC(C4)C2)C3)c1	none
Cc1nnsc1SCCNC(=O)c1ccc(F)cc1	CYP2C19 inh 80.5
COc1ccc(OCc2ccc(C(=O)NN)cc2)cc1	CYP2C9 inh 69, CYP2C19 inh 92
CC(C)NC(=S)Nc1ccc(Oc2ccccc2)cc1	CYP2C19 inh 72.1
Cc1ccc(S(=O)(=O)N2CCN(C(=O)N(C)C)CC2)cc1C	CYP2C19 inh 55.6
CCCc1cc(=O)n2[nH]c(-c3ccc(OC)cc3)nc2n1	none
O=C(O)CCc1nn2c3ccccc3nc2n(CCN2CCCCC2)c1=O	none (no result: CYP2C9 act, CYP2C9 inh, CYP2C19 inh, CYP2C19 act)
CC#CCCCC(=O)Nc1cccc(C(=O)O)c1	none
COc1cc2c(cc1OC)-c1cc(NC3CCCCC3)nc(=O)n1CC2	none
CC/C(C)=C1\SC(N2CCOCC2)=NC1=O	none
Fc1ccccc1C(c1nnnn1Cc1ccc2c(c1)OCO2)N1CCN(Cc2ccco2)CC1 (centres undefined)	none
